{"source": "PubChem BioAssay (NCATS)", "note": "Records with an inconclusive call do not appear. A call without a number means that no potency is given here. The source made the active and inactive calls. Calls come from the whole dose curve; as a rule, active = well fitted inhibition curve with a large enough effect; inconclusive = small, poorly fitted or top-dose-only effect; inactive = no such curve, though single readings can be large or run the other way. Potency is the fitted concentration of half-maximal effect.", "data": [{"assay": "qHTS to identify inhibitors of the type 1 interferon - major histocompatibility complex class I in skeletal muscle: primary screen against the NCATS Mechanism Interrogation Plate v5.0 (MIPE) Libary (AID 1347411); note: nearly all actives have a fitted effect of over 65% in size", "conditions": "iHSKM cells + IFN-b, HiBiT-tagged MHC-I luminescence, 24 h; series mostly up to 45.8 µM", "in_short": "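Immortalized human C25cl48 myoblasts with HiBit knocked into endogenous HLA-B*08:01 were stimulated with 4.0 ng/ml IFN-beta and exposed to compounds (11-point 1:3 titration, top 46 uM final) for 24 hrs at 37 C; HiBiT lytic luminescence measured.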", "values": [{"smiles": "CC(=O)OCC(=O)[C@@]12N=C(C)O[C@@H]1C[C@H]1[C@@H]3CCC4=CC(=O)C=C[C@]4(C)[C@H]3[C@@H](O)C[C@@]12C", "Potency": "inactive"}, {"smiles": "COc1c(C)c2c(c(O)c1C/C=C(\\C)CCC(=O)O)C(=O)OC2", "Potency": "inactive"}, {"smiles": "CC(=O)OCC(=O)[C@@]12OC(C)(C)O[C@@H]1C[C@H]1[C@@H]3C[C@H](F)C4=CC(=O)C=C[C@]4(C)[C@@]3(F)[C@@H](O)C[C@@]12C", "Potency": "inactive"}, {"smiles": "CC(=O)O[C@]1(C(C)=O)CC[C@H]2[C@@H]3C[C@H](C)C4=CC(=O)CC[C@]4(C)[C@H]3CC[C@@]21C", "Potency": "inactive"}, {"smiles": "CN(C)CC/C=C1/c2ccccc2COc2ccc(CC(=O)O)cc21", "Potency": "inactive"}, {"smiles": "Nc1ccn([C@@H]2O[C@H](CO)[C@@H](O)C2(F)F)c(=O)n1", "Potency": "inactive"}, {"smiles": "C[C@]12C=CC(=O)C=C1CC[C@@H]1[C@@H]2[C@@H](O)C[C@@]2(C)[C@H]1CC[C@]2(O)C(=O)CO", "Potency": "inactive"}, {"smiles": "CC/C(=C(/CC)c1ccc(O)cc1)c1ccc(O)cc1", "Potency": "inactive"}, {"smiles": "COC(=O)[C@@H]1CC2=CC(=O)CC[C@]2(C)[C@@]23O[C@@H]2C[C@@]2(C)[C@@H](CC[C@@]24CCC(=O)O4)[C@H]13", "Potency": "inactive"}, {"smiles": "COc1cccc2c1C(=O)c1c(O)c3c(c(O)c1C2=O)C[C@@](O)(C(=O)CO)C[C@@H]3O[C@H]1C[C@H](N)[C@H](O)[C@H](C)O1", "Potency": "829 nM (active)"}, {"smiles": "CC(=O)N(O)CCCCCNC(=O)CCC(=O)N(O)CCCCCNC(=O)CCC(=O)N(O)CCCCCN", "Potency": "inactive"}, {"smiles": "CC1(C)O[C@@H]2C[C@H]3[C@@H]4C[C@H](F)C5=CC(=O)C=C[C@]5(C)[C@H]4[C@@H](O)C[C@]3(C)[C@]2(C(=O)CO)O1", "Potency": "inactive"}]}]}
